# From PubChem BioAssay (Tox21)
# Records with an inconclusive call do not appear. Values without a mark were called inactive. Calls come from the whole dose curve; as a rule, active = well fitted cell-killing curve with a large enough effect in the repeat runs; inconclusive = weak or mixed curves; inactive = flat fitted curve, though single readings scatter. Where a SMILES comes first, the peptide text is derived from it. [ ]: non-standard residue; d: D form. pGlu = O=C1CC[C@@H](C(=O)O)N1
# Assay: qHTS assay to identify small molecule antagonists of the estrogen related receptor (ERR) signaling pathway from Tox21 library - cell viability counter screen (AID 1224834); note: nearly all actives have a fitted effect of over 30% in size
# Conditions: ERR reporter cells viability, CellTiter-Fluor, 17.5 h; series mostly up to 92.4 µM; viability change, negative = cytotoxic: at the top concentration
# How it was run: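 Viability readout (CellTiter-Fluor fluorescence, 30 min at 37 C) multiplexed with the ERR assay; cells treated 17.5 h at 37 C with compounds delivered in DMSO.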
# % is set by controls: 0 for no effect and ±100 for the full control effect.
row,Structure (SMILES),"viability change, negative = cytotoxic"
1,Clc1cc(Cl)c(Cl)nc1Cl,2.99%
2,C[C@@H]1CCC[C@H](C)N1,0.251% [at 42.5 µM]
3,CCOC(=O)OC(C)OC1=C(C(=O)Nc2ccccn2)N(C)S(=O)(=O)c2ccccc21 (stereo not drawn),0.211% [at 42.5 µM]
4,O=C(O)CC(C(=O)O)S(=O)(=O)O (stereo not drawn),6.05%
5,[O-][n+]1cccc(CO)c1,-1.45% [at 42.5 µM]
6,CC(=O)c1ccccc1[N+](=O)[O-],5.44%
7,Cc1cccc(C)c1NC(=O)CC12CCCN1CCC2,1.61% [at 42.5 µM]
8,OCCCCCO,1.57%
9,CC(COc1ccccc1)NN (stereo not drawn),3.22% [at 42.5 µM]
10,NS(=O)(=O)Cc1noc2ccccc12,0.108% [at 42.5 µM]
11,Cc1cc(C)c(N=Nc2c(O)c(S(=O)(=O)O)cc3cc(S(=O)(=O)O)ccc23)cc1C,-4.92% [at 8.39 µM]
12,Nc1c2c(nc3c1CCC3)CCCC2,2.09% [at 42.5 µM]
13,O=S(=O)(O)c1cccc2c(S(=O)(=O)O)cccc12,2.62%
14,CCCCCCCCN1CCCC1=O,0.755%
15,CNCC(O)c1ccc(O)c(O)c1 (stereo not drawn),-2.52% [at 42.5 µM]
16,O=S(=O)(O)c1cccc(S(=O)(=O)O)c1,3.77%
17,CCCO[Si](OCCC)(OCCC)OCCC,1.4%
18,CC[C@H]1OC(=O)[C@H](C)[C@@H](O[C@H]2C[C@@](C)(OC)[C@@H](O)[C@H](C)O2)[C@H](C)[C@@H](O[C@@H]2O[C@H](C)C[C@H](N(C)C)[C@H]2O)[C@](C)(OC)C[C@@H](C)C(=O)[C@H](C)[C@@H](O)[C@]1(C)O,-0.0511%
19,C=CCCCCCCCCC(=O)OCC,7.73%

row,Structure (SMILES),"viability change, negative = cytotoxic"
1,CO[Si](C)(OC)c1ccccc1,2.01%
2,C=CCCC(=O)O,-0.669%
3,O=Cc1cccc(Br)c1,1.44%
4,CN1C(C)(C)CC(O)CC1(C)C,2.63%
5,C[N+]1(CC2COC(c3ccccc3)(c3ccccc3)O2)CCCCC1 (stereo not drawn),7.36% [at 19 µM]
6,Clc1cc(Cl)cc(Cl)c1,4.59%
7,CCOC(=O)COC(=O)c1ccccc1C(=O)OCC,2.13%
8,CC1=NN(c2cccc(S(=O)(=O)O)c2)C(=O)C1,-4.43%
9,CN1CCC(=C2c3ccccc3CCc3cccnc32)CC1,-2.63% [at 42.5 µM]
10,Cc1nc(C2CCCCC2)c(-c2ccc(S(N)(=O)=O)c(F)c2)o1,-3.21% [at 42.5 µM]
11,Nc1ccn([C@@H]2O[C@H](CO)[C@@H](O)C2(F)F)c(=O)n1,1.15% [at 42.5 µM]
12,CCCCCCC1CCC(=O)O1 (stereo not drawn),0.164%
13,C=COCC1CCC(COC=C)CC1 (stereo not drawn),-0.58%
14,CC1(C)OC[C@@H](COC(=O)CCc2ccc(OC[C@@H](O)CNCCNC(=O)N3CCOCC3)cc2)O1,5.74% [at 42.5 µM]
15,CC(=O)Oc1cccc(C)c1,0.429% [at 42.5 µM]
16,CCC(C(=O)NC(=O)NC(C)=O)c1ccccc1 (stereo not drawn),3.42% [at 42.5 µM]
17,O=C(O)CCCC[P+](c1ccccc1)(c1ccccc1)c1ccccc1,2.31% [at 42.5 µM]
18,CCCCOCCOC(=O)CCCCCCCCC(=O)OCCOCCCC,-0.639%
19,CCNC(=O)[C@@H]1CCCN1C(=O)[C@H](CCCN=C(N)N)NC(=O)[C@H](CC(C)C)NC(=O)CNC(=O)[C@H](Cc1ccc(O)cc1)NC(=O)[C@H](CO)NC(=O)[C@H](Cc1c[nH]c2ccccc12)NC(=O)[C@H](Cc1cnc[nH]1)NC(=O)[C@@H]1CCC(=O)N1 ([pGlu]HWSYGLRP-NHEt),8.59% [at 42.5 µM]
